Calls of active or inactive are those of the source. Rule for the calls: active = hit-call score of the fitted dose curve at least 0.9, where 1 is the maximum; inactive = score below 0.9.
Experiment: ATG_TA_CIS: Attagene CIS-FACTORIAL HepG2 Assay for human TA Basal Promoter (AID 2282964)
Settings: HepG2 Attagene CIS-factorial TA basal promoter reporter; actives raise or lower the signal
Method: ATG_CIS is a cell-based, multiplexed-readout assay that uses HepG2, a human liver cell line, with measurements taken at 24 hours after chemical dosing in a 24-well plate.ATG_TA_CIS is one of 52 assay component(s) measured or calculated from the ATG_CIS assay. It is designed to make measurements of mRNA induction, a form of inducible reporter, as detected with fluorescence intensity signals by Reverse transcription polymerase chain reaction (RT-PCR) and Capillary electrophoresis technology.Data from the assay component ATG_TA_CIS was analyzed into 1 assay endpoint. This assay endpoint, ATG_TA_CIS, was analyzed with bidirectional fitting relative to DMSO as the negative control and baseline of activity. Using a type of inducible reporter, measures of mRNA for gain or loss-of-signal activity can be used to understand the background control at the transcription factor-level as they relate to the gene . Furthermore, this assay endpoint can be referred to as a secondary readout, because this assay has produced multiple assay endpoints where this one serves a background control function. To generalize the intended target to other relatable targets, this assay endpoint is annotated to the background measurement intended target family, where the subfamily is internal marker.
Human liver HepG2 cells are transiently transfected with multiple reporter transcription units (MRTUs) in 6-well plates using FuGene 6 reagent (Roche; 3 ml FuGene/1 mg DNA). The MRTU constructs are regulated by a cis-regulating element (promoter). […] A major difference between the CIS and TRANS system is that in CIS activities of endogenous TFs are measured, whereas the TRANS assay evaluates changes in activities of exogenous, chimeric NR-Gal4 proteins. […] At the end of 24 hour incubation, total RNA was isolated using TriZol reagent (Invitrogen). The isolated RNA is then reverse-transcribed using oligo(dT) primer and Mo-MLV reverse transcriptase (Invitrogen) with DNAse I (Ambion) treatment for 30 min. The one-tenth of the produced cDNA was amplified by PCR using Taq DNA polymerase (Invitrogen) and two reporter sequence-specific primers. The PCR products were fluorescently labeled by primer extension with 6-arboxyfluorescein (6-FAM) 5'-labeled reporter sequence-specific primer (2 min at 95 C, 20 s at 68 C and 10 min at 72 C) and these products were digested with 5U of HpaI (New England Biolabs) for 2h at 37 C. The fragments were purified using Qiaquick PCR columns (Qiagen), analyzed on an ABI 3130xL genetic analyzer (Applied Biosystems) with peak positions identified by using a set of X-rhodamine (ROX)-labeled MapMarker1000 molecular weight standards (BioVentures). The raw capillary electrophoresis data was processed using Attagraph software (Attagene).

| Structure (SMILES) | outcome |
| --- | --- |
| CS(C)=O | inactive |
| COCCc1ccc(OCC(O)CNC(C)C)cc1 (stereo not given) | inactive |
| C=C(C)C(=O)OCCOC1CC2CC1C1C=CCC21 (stereo not given) | inactive |
| CC(CN=Cc1ccccc1O)N=Cc1ccccc1O (stereo not given) | inactive |
| CC(C)CCCCCCc1ccc(OCCOCCO)cc1 | inactive |
| CC(=O)O[C@@H]1CC2CCC1(C)C2(C)C (stereo not given in full) | inactive |
| OCC(O)c1ccccc1 (stereo not given) | inactive |
| CCO/C=C1\N=C(c2ccccc2)OC1=O | inactive |
| CS(=O)(=O)c1ccc(C2=C(c3ccccc3)C(=O)OC2)cc1 | inactive |
| OCC#CCO | inactive |
| Cc1ccc(C)o1 | inactive |
| C[Si]1(C)O[Si](C)(C)O[Si](C)(C)O1 | inactive |
| COC(=O)c1cccnc1 | inactive |
| C=C(C)[C@H]1CC=C(C)C(=O)C1 | inactive |
| C#CC(C)(O)CC(C)C (stereo not given) | inactive |
| NC(=S)NNC(N)=S | inactive |
| O=C(O)c1cc(C(=O)O)cc([N+](=O)[O-])c1 | inactive |
| O=C1c2ccccc2C(=O)c2c(O)ccc(O)c21 | inactive |
| CCCCCCCCCCCCS(=O)(=O)Cl | inactive |
| COC(C)(C)CCO | inactive |

| Structure (SMILES) | outcome |
| --- | --- |
| Clc1cc(Cl)c(-c2c(Cl)c(Cl)cc(Cl)c2Cl)cc1Cl | inactive |
| CC1CC(O)CC(C)(C)C1 (stereo not given) | inactive |
| CCCSc1ccc2nc(NC(=O)OC)[nH]c2c1 | inactive |
| CCCCCCCCCC(=O)OC | inactive |
| CCCCOCC | inactive |
| CCN(CCN)c1cccc(C)c1 | inactive |
| O=[N+]([O-])c1ccc(O)cc1C(F)(F)F | inactive |
| COS(=O)(=O)O | inactive |
| O=C1OC[C@H](Cc2cccc(O)c2)[C@H]1Cc1cccc(O)c1 | inactive |
| CCCCCCCCCCCC(=O)OCC(O)CO (stereo not given) | inactive |
| OC[C@H]1O[C@@H](Oc2ccc(O)cc2)[C@H](O)[C@@H](O)[C@@H]1O | inactive |
| O=Cc1ccccc1S(=O)(=O)O | inactive |
| CS(=O)(=O)c1ccc(Cl)cc1 | inactive |
| CCCCCCCC(=O)OCCCCCC | inactive |
| C[C@H]1O[C@@H](O[C@H]2[C@@H](O)C[C@H](O[C@H]3[C@@H](O)C[C@H](O[C@H]4CC[C@@]5(C)[C@H](CC[C@@H]6[C@@H]5C[C@@H](O)[C@]5(C)[C@@H](C7=CC(=O)OC7)CC[C@]65O)C4)O[C@@H]3C)O[C@@H]2C)C[C@H](O)[C@@H]1O | inactive |
| O=C(c1ccccc1)C(O)c1ccccc1 (stereo not given) | inactive |
| ON=C1CCCCC1 | inactive |
| CCCCC1CCC(O)CC1 (stereo not given) | inactive |
| C=C(C)[C@@H]1CC=C(C)C(=O)C1 | inactive |
| C=COCCOCCOC=C | inactive |
